Results taken from PubChem BioAssay (NCI).
The panel holds about 79,000 compounds, 15% with a hit somewhere; the sample as a whole holds those more often. Calls of active or inactive are those of the source. Rule as the data show it: active = growth inhibition above about 70%; inactive = the rest.

How the values were obtained:
[1] = NCI Yeast Anticancer Drug Screen. Data for the rad50 strain (AID 155);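 also: 0% = growth of vehicle-only cultures of the same strain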; conditions: S. cerevisiae rad50 strain growth inhibition; at 50.0 µM; hits give high values
Procedure, shortened: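 Vehicle-treated cultures provide the reference for the growth inhibition reported for compound-exposed, repair-deficient yeast.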

[2] = NCI Yeast Anticancer Drug Screen. Data for the mec2-1 strain (AID 157); conditions: S. cerevisiae mec2-1 strain, at 50.0 µM, hits give high values
Procedure, shortened: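 Yeast mec2-1 mutant treated with compound. Readout: growth inhibition vs vehicle controls.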

[3] = NCI Yeast Anticancer Drug Screen. Data for the sgs1 mgt1 strain (AID 161);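 also: 0% = growth of cultures given vehicle only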; conditions: S. cerevisiae sgs1 mgt1 strain, at 50.0 µM, hits give high values
Procedure, shortened: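 Read-out: growth inhibition vs vehicle controls. Cells: mutant yeast strain deficient in DNA damage repair.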

[4] = NCI Yeast Anticancer Drug Screen. Data for the cln2 rad14 strain (AID 165);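 also: 0% = growth equal to vehicle treated cultures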; conditions: S. cerevisiae cln2 rad14 strain, at 50.0 µM, hits give high values
Procedure, shortened: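 cln2 rad14 yeast strain; compound exposure; growth inhibition read vs vehicle controls.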

[5] = NCI Yeast Anticancer Drug Screen. Data for the bub3 strain (AID 167); conditions: S. cerevisiae bub3 mutant strain, at 50.0 µM, hits give high values
Procedure, shortened: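 Mutant yeast screening strain plus compound; vehicle-treated cultures serve as the 0% inhibition reference.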

[6] = NCI Yeast Anticancer Drug Screen. Data for the mlh1 rad18 strain (AID 175); conditions: S. cerevisiae mlh1 rad18 strain growth inhibition; at 50.0 µM; hits give high values
Procedure, shortened: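 Yeast w/ defined DNA-repair lesions; compound exposure; growth vs vehicle controls → % inhibition.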

Measured: growth inhibition

CC/C(Cl)=N\OC(=O)Nc1ccc(OC)cc1
inactive: [1] -5.35% | [2] -16.1% | [3] -3.3% | [4] 2.6% | [5] 1.15% | [6] -68.8%

CC(C)(C)c1cc(C2COC(=O)COCCOCC(=O)OCCOCCO2)cc(C(C)(C)C)c1O (stereo not drawn)
inactive: [1] 12.5% | [2] -13.8% | [3] -10.4% | [4] 4.4% | [5] -23.3% | [6] -60.5%

C=C(CCC(C(=O)O)C1CCC2(C)C3=C(CCC12C)C1(C)CCC(O)C(C)(C)C1CC3)C(C)C (stereo not drawn)
inactive: [1] -4% | [2] -29.5% | [3] -0.75% | [4] 2.15% | [5] -23.6% | [6] -8.25%

COC(=O)C(/C(=N/NC(N)=O)C(=O)Nc1ccc(C)cc1)c1nc2ccc([N+](=O)[O-])cc2[nH]c1=O (stereo not drawn)
inactive: [1] 22.1% | [2] 26.3% | [3] 0.45% | [4] -48.4% | [5] -11% | [6] 42.8%

CC1CC(=O)N(N(C)C)C(C#N)(C#N)C1(C#N)C#N (stereo not drawn)
inactive: [1] 24.4% | [2] 30.6% | [3] 11.2% | [4] 17.5% | [5] 0.8%
active: [6] 80.5%

COc1ccccc1-c1n[nH]c(-c2ccccc2O)n1
inactive: [1] 31.7% | [2] -24.1% | [3] 27.8% | [4] -10.7% | [5] 22.9% | [6] -54.1%

CC(C)=CC(O)C/C(C)=C/CC/C(C)=C/CCC1(C)C(CCCO)/C(=C(/C)C=O)CCC1(C)O (stereo not drawn)
inactive: [1] 18.9% | [2] 4.75% | [3] 10.2% | [4] 16.9% | [5] 4.6% | [6] -52.9%

COc1ccc(C)cc1NC(=S)C#N
inactive: [1] 12.6% | [2] -1.2% | [3] -0.15% | [4] -18.6% | [5] 1.3% | [6] -44.9%

N#CC(=S)Nc1ccc(F)cc1
inactive: [1] 20.2% | [2] 26.1% | [3] 30.7% | [4] -17.8% | [5] 10.9% | [6] -5.8%

N#CCCOc1ccccc1
inactive: [1] -1.3% | [2] -26% | [3] -9.9% | [4] 15.9% | [5] -30.6% | [6] -8.5%

NC1N=C(c2ccc(Cl)cc2)C2=C(N1)c1ccccc1CC2 (stereo not drawn)
inactive: [1] -7.1% | [2] 0.9% | [3] -0.75% | [4] 8.05% | [5] 18.9% | [6] -50.7%

COc1cc([C@H]2OC[C@H]3[C@@H]2CO[C@@H]3c2cc(OC)c3c(c2)OCO3)cc(OC)c1OC
inactive: [1] 17.1% | [2] -2.25% | [3] 1.25% | [4] 21.7% | [5] 39% | [6] -80.7%

COC(=O)C(=O)C(C(=O)C(=O)Nc1nc2ccc(C)cc2s1)c1nc2ccc([N+](=O)[O-])cc2[nH]c1=O (stereo not drawn)
inactive: [1] 56.1% | [2] 15.4% | [3] 22.1% | [4] -30.6% | [5] 26.1% | [6] 20.2%

CCCCC1C(=O)N(c2ccc(S(=O)(=O)Nc3ccccn3)cc2)N(c2ccc(O)c(C(=O)O)c2)C1=O (stereo not drawn)
inactive: [1] 21.8% | [2] 23.7% | [3] 6.7% | [4] 23.2% | [5] 34.6% | [6] 8.85%

C/C(O)=C/c1nc2sc(C)c(C)c2c(=O)s1
inactive: [1] 14.4% | [2] 9.35% | [3] 9.85% | [4] 5.5% | [5] 15.2% | [6] -16.5%

COc1cc2oc3c(c(=O)c2c(O)c1/C=C/C(C)C)CCC(C)(C)Oc1cc(O)ccc1-3
inactive: [1] 22.6% | [2] 11.1% | [3] 49% | [4] 47.3% | [5] 39.5% | [6] -26.4%

CC(=O)c1ccc(NC(=O)/C(CC(=O)/C=C/c2ccccc2)=N/NC(N)=S)cc1
inactive: [1] 37.1% | [2] -32.4% | [3] 23.9% | [4] 16.3% | [5] 35.1% | [6] 9.65%

COc1cc(C)c2c(c1C=O)Oc1c(c(C)c(O)c3c1C(O)OC3=O)OC2=O (stereo not drawn)
inactive: [1] 25.3% | [2] -7.65% | [3] 4.85% | [4] 25.6% | [5] -4.85% | [6] -60.3%
